Test results: PubChem BioAssay
Calls of active or inactive are those of the source.

Columns and labels:
[1] = E. coli DRC41 culture turbidity changes, primary screen, E. coli filamentation inducer project, strain DRC41, OD650, 48 h (AID 1152);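 note: E. coli MC1000 strain DRC41 lacking acrAB efflux pump and sulA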; details: E. coli DRC41 (acrAB sulA), higher = more signal, called active from +8 up or from −8 down
[2] = small-molecule binders of probe aLefty1, primary screen, biochemical, small-molecule microarray, 635/667 nm fluorescence (AID 1153); details: higher = more signal;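 note: score merges spot fluorescence with signal-to-noise ratio from the scanned slide images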
[3] = PSAC antagonists in infected red cells, primary screen, cell-based, P. falciparum Indochina, OD700, 1 h (AID 1154); details: P. falciparum Indochina infected RBC osmotic lysis, higher = more signal, called active from +8 up or from −8 down
[4] = PSAC antagonists in infected red cells, primary screen, cell-based, P. falciparum Indochina, OD700, 2 h (AID 1155);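 note: lysis reports solute entry through the parasite surface anion channel PSAC; channel blockers reduce lysis of infected cells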; details: P. falciparum Indochina infected erythrocytes, osmotic lysis OD700; higher = more signal, called active from +8 up or from −8 down
[5] = osmotic lysis modulators in infected erythrocytes, primary screen, PSAC antagonist project, cell-based, P. falciparum Indochina, OD700, 3 h (AID 1156); details: higher = more signal, called active from +8 up or from −8 down
[6] = PSAC antagonists in infected red cells, primary screen, cell-based, P. falciparum Indochina, OD700, 18 h (AID 1157); details: P. falciparum Indochina infected erythrocytes, osmotic lysis OD700, 18 h; higher = more signal, called active from +8 up or from −8 down
[7] = modulators of S6 phosphorylation in cells, primary screen, cell-based, A549, cytoblot, luminescence, serum-stimulated (AID 1158); details: A549 phospho-S6 cytoblot, 5 h, higher = more signal;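 note: serum-stimulated A549 lung adenocarcinoma cells; signal is phosphorylated S6 detected by cytoblot immunostaining with HRP secondary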
[8] = biological target: NADPH oxidase 2 (Homo sapiens) (UniProt P04839); experiment: NOX2-dependent H2O2 signal modulators, primary screen, NOX inhibitor project, cell-based, HEK293-NOX2, PMA-stimulated, Amplex Red fluorescence (AID 1159); details: 45 min, higher = more signal, called active from +8 up or from −8 down; note: test concentration not given here
Chain of NADPH oxidase 2 (Homo sapiens) (P04839 whole entry, looked up): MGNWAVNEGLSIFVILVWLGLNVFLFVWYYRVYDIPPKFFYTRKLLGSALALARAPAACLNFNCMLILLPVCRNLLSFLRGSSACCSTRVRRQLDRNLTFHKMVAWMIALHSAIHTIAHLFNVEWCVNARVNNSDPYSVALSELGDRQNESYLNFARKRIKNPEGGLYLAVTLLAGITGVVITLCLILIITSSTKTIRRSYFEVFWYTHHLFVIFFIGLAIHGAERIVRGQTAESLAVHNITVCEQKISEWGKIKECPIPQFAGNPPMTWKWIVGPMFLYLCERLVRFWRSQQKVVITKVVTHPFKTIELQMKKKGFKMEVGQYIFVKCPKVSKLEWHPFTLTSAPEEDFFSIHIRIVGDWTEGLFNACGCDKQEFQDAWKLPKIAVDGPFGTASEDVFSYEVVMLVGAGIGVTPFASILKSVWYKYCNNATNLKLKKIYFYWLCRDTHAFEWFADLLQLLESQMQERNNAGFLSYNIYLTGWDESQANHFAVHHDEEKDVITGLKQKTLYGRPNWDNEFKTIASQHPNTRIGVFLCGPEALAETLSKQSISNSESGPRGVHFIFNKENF

[9] = biological target: NADPH oxidase 4 (Homo sapiens) (UniProt Q9NPH5); experiment: NOX4-dependent H2O2 signal modulators, primary screen, NOX inhibitor project, cell-based, HEK293-NOX4, tetracycline-induced, Amplex Red fluorescence (AID 1160); details: 45 min, higher = more signal, called active from +8 up or from −8 down
Chain of NADPH oxidase 4 (Homo sapiens) (Q9NPH5 whole entry, looked up): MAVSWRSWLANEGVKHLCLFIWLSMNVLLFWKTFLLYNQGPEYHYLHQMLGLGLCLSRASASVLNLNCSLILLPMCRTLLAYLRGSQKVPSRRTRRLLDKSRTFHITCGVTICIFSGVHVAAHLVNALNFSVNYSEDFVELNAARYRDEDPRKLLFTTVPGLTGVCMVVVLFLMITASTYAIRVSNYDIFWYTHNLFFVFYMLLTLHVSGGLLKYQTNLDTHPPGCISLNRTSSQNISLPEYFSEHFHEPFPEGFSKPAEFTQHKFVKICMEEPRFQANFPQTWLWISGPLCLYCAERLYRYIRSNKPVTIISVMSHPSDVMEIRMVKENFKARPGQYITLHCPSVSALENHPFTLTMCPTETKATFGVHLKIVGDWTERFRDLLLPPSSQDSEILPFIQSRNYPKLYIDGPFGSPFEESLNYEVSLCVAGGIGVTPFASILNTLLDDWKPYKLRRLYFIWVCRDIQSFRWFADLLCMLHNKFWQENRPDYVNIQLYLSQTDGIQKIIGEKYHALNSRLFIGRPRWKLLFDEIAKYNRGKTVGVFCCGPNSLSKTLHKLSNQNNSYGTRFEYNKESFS

[10] = biological target: NADPH oxidase 5 (Homo sapiens) (UniProt Q96PH1); experiment: NOX5-dependent H2O2 signal modulators, primary screen, NOX inhibitor project, cell-based, HEK293-NOX5, Amplex Red fluorescence (AID 1161); details: HEK293-NOX5, ionomycin, 45 min, higher = more signal
Chain of NADPH oxidase 5 (Homo sapiens) (Q96PH1 whole entry, looked up): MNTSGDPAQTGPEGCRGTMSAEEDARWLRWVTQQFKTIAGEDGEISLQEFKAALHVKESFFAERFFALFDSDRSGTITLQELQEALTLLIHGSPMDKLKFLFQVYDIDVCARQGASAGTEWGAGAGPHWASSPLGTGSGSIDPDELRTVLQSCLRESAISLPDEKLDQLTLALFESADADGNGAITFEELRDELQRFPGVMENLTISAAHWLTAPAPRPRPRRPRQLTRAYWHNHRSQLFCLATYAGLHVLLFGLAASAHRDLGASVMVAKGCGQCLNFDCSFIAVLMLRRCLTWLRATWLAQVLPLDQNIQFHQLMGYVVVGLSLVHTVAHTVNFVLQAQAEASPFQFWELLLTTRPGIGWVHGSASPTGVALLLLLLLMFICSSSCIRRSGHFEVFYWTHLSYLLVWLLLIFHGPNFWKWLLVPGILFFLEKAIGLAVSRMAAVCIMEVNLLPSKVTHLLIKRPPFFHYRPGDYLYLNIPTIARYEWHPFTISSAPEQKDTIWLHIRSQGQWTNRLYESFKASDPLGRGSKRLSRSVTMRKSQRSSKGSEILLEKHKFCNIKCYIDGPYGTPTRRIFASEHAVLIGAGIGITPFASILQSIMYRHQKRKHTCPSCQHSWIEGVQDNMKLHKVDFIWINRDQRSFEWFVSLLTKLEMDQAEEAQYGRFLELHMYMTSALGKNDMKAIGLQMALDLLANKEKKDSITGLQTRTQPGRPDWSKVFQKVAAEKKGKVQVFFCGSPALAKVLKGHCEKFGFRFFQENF

Row | SMILES | z-score [1] | composite z-score [2] | z-score [3] | z-score [4] | z-score [5] | z-score [6] | z-score [7] | z-score [8] | z-score [9] | z-score [10]
1 | C=CCC(OC(C)=O)[C@@H]1[C@@H](N(Cc2cc3ccccc3o2)C(=O)Cc2ccc(F)cc2)c2cc(OCCCO)ccc2N1C(=O)c1ccc2ccccc2c1 (stereo not given in full) | -0.959 (inactive) | 0.106 | 1.18 (inactive) | 0.305 (inactive) | -0.97 (inactive) | 0.112 (inactive) | -0.448 | 0.512 (inactive) | 0.957 (inactive) | 2.34
2 | CN(C)CCCNC(=O)[C@@]1(c2ccc([N+](=O)[O-])cc2)CC(=O)N(CC23CC4CC(CC(C4)C2)C3)[C@@H]1c1ccc(CO)cc1I | -5.6 (inactive) | 0.198 | 11.4 (active) | 2.32 (inactive) | -8.44 (active) | 0.352 (inactive) | -2.32 | -10.3 (active) | -5.46 (inactive) | -7.32
3 | CN(C)C(=O)[C@@]1(CCS(=O)(=O)c2ccccc2)N=C(c2ccc(OCCCO)cc2)O[C@H]1c1ccccc1 | -0.1 (inactive) | 0.142 | 28.3 (active) | 24.3 (active) | 0.873 (inactive) | 1.48 (inactive) | -0.789 | 0.441 (inactive) | 0.114 (inactive) | -0.948
4 | C=CCC(OC(C)=O)[C@@H]1[C@@H](N(Cc2ccc(-c3cccc(C(F)(F)F)c3)o2)C(=O)c2ccc(-c3ccccc3)cc2)c2cc(OCCCO)ccc2N1C(=O)c1ccc2ccccc2n1 (stereo not given in full) | -0.662 (inactive) | -0.0501 | 0.394 (inactive) | -0.262 (inactive) | 0.0785 (inactive) | 0.188 (inactive) | 1.02 | -1.73 (inactive) | -1.3 (inactive) | -0.764
5 | C=CC[C@]1(C(=O)O)COC(c2ccc(OCCCO)cc2)=N1 | -0.27 (inactive) | 0.0437 | 2.23 (inactive) | -0.0432 (inactive) | 0.472 (inactive) | 0.2 (inactive) | -0.331 | 0.388 (inactive) | -0.287 (inactive) | 1.09
6 | COC(=O)c1cn(C[C@@H](Cc2ccccc2)NC(=O)N[C@H](CO)CCc2oc(C(C)=O)c(C(=O)OC)c2C(=O)OC)nn1 | 0.555 (inactive) | 0.238 | 14.3 (active) | 2.29 (inactive) | 1.08 (inactive) | 0.872 (inactive) | 0.419 | 0.744 (inactive) | 1.01 (inactive) | 1.84
7 | CC(CO)N1C(=O)[C@@H]2[C@H]3C(=O)OCC=C[C@H]3OC23C=CCN(Cc2ccccc2)C(=O)[C@@H]13 (stereo not given in full) | 2.36 (inactive) | -0.191 | 0.116 (inactive) | -1.05 (inactive) | -0.355 (inactive) | -1.39 (inactive) | 0.473 | 0.991 (inactive) | 0.662 (inactive) | 1.49
8 | CCOc1cc(C(O)C2C=CC3C(=O)N(c4ccccc4)C(=O)C3N2Nc2ccc(C#N)cc2)ccc1O (stereo not given) | -1.17 (inactive) | 0.302 | 16.3 (active) | 2.72 (inactive) | 0.743 (inactive) | 1.27 (inactive) | -1.03 | -2.87 (inactive) | -5.02 (inactive) | -4.31
9 | [N-]=[N+]=Nc1ccccc1C[C@]1(C(N)=O)N=C(c2ccc(OCCCO)cc2)O[C@H]1c1ccccc1N=[N+]=[N-] | -0.254 (inactive) | 0.237 | 28.5 (active) | 23.5 (active) | 1.87 (inactive) | 1.16 (inactive) | 1.14 | -4.36 (inactive) | -2.16 (inactive) | -2.52
10 | CCCCC=C[C@@H](NC(=O)c1ccc(-c2ccccc2)cc1)c1ccccc1 | -1.63 (inactive) | 0.258 | 2.54 (inactive) | 0.631 (inactive) | -0.309 (inactive) | 0.862 (inactive) | 0.0893 | -0.473 (inactive) | -1.12 (inactive) | 1.46
11 | CC(C)N1C(=O)C[C@@](C(=O)NCCCN(C)C)(c2ccc([N+](=O)[O-])cc2)[C@H]1c1ccc(CO)cc1 | -0.898 (inactive) | 0.0129 | 3.55 (inactive) | 1.1 (inactive) | 1.82 (inactive) | 0.891 (inactive) | 0.23 | 0.778 (inactive) | 0.334 (inactive) | -0.00257
12 | O=C1N(Cc2ccccc2)Cc2ccccc2[C@@H]2OC(c3ccc(OCCCO)cc3)=N[C@]12CCS(=O)(=O)c1ccccc1 | -0.715 (inactive) | 0.547 | 21.2 (active) | 4.09 (inactive) | 2.99 (inactive) | 0.492 (inactive) | 0.0549 | -0.146 (inactive) | 1.23 (inactive) | 1.03
13 | COCCOC(=O)N1C(=O)[C@@]2(c3cc(C#CC4=CCCCC4)ccc31)[C@H](C(=O)N1CCCCCCC1)[C@H]1C(=O)O[C@H](c3ccccc3)[C@H](c3ccccc3)N1[C@@H]2c1ccc(O)cc1 | 1.63 (inactive) | 0.93 | -0.43 (inactive) | -1.2 (inactive) | -1.27 (inactive) | -1.96 (inactive) | 2.44 | 0.67 (inactive) | 0.257 (inactive) | 0.871
14 | COc1ccc([Si](C)(C)[C@@H]2[C@@H](CCO)O[C@]3(C(=O)N(Cc4ccc(N5CCCCC5=O)cc4)c4ccccc43)[C@H]2C)cc1 | 0.968 (inactive) | 0.145 | 26 (active) | 21.8 (active) | 0.892 (inactive) | 2.63 (inactive) | 0.703 | 0.381 (inactive) | 0.706 (inactive) | 2.1
15 | C=CCC(OC(C)=O)[C@@H]1[C@@H](N(Cc2cccc3ccccc23)C(=O)Cc2ccc(F)cc2)c2cc(OCCCO)ccc2N1C(=O)c1ccc2ccccc2n1 (stereo not given in full) | 0.518 (inactive) | 0.0477 | 1.05 (inactive) | 0.167 (inactive) | -0.315 (inactive) | 0.0897 (inactive) | 0.103 | -0.126 (inactive) | 0.619 (inactive) | 1.94
16 | O=C1OCCC/C=C\[C@H]2OC34C=CCN(CCN5CCOCC5)C(=O)[C@H]3N(CCCCCCO)C(=O)[C@@H]4C12 (stereo not given in full) | 1.76 (inactive) | 0.369 | 3.78 (inactive) | -0.652 (inactive) | 0.752 (inactive) | -0.774 (inactive) | 1.66 | 0.752 (inactive) | -0.153 (inactive) | 1.9
17 | C=CC1c2cc(O)c(OC)cc2CCN1Cc1cc2c(cc1Br)OCO2 (stereo not given) | -1.93 (inactive) | 0.274 | 15.1 (active) | 3.15 (inactive) | 1.57 (inactive) | 1.01 (inactive) | 0.0469 | -6.22 (inactive) | -3.87 (inactive) | -4.16
18 | NCCCCCCNC(=O)[C@@H]1C[C@@H]2C(=O)N[C@@H](CCCCN)C(=O)N2[C@@H]1c1cccc(OCCO)c1 | 0.68 (inactive) | 0.784 | 3.51 (inactive) | 0.289 (inactive) | -0.147 (inactive) | 0.472 (inactive) | -0.447 | 0.937 (inactive) | 1.02 (inactive) | 1.01
19 | C=CCC(OC(C)=O)[C@@H]1[C@@H](N(Cc2cccc3ccccc23)C(=O)c2cccc3ccccc23)c2cc(OCCCO)ccc2N1C(=O)c1ccc(-c2ccccc2)cc1 (stereo not given in full) | -0.929 (inactive) | -0.106 | -0.17 (inactive) | 0.526 (inactive) | 0.0426 (inactive) | 0.361 (inactive) | 0.684 | -0.677 (inactive) | 0.104 (inactive) | -2.47
20 | O=C(NCc1ccccc1)[C@@H]1c2ccccc2C(=O)N(Cc2ccccc2C(F)(F)F)[C@H]1c1ccc(CO)cc1 | 0.546 (inactive) | -0.0731 | 3.68 (inactive) | 0.75 (inactive) | 1.53 (inactive) | 0.207 (inactive) | 0.0835 | -1.13 (inactive) | 0.914 (inactive) | -0.366
21 | CC(CO)N1C(=O)[C@@H]2[C@H]3C(=O)OCC=C[C@H]3OC23C=CCN(CCN2CCOCC2)C(=O)[C@@H]13 (stereo not given in full) | -1.06 (inactive) | -0.482 | 0.158 (inactive) | -0.358 (inactive) | -0.0103 (inactive) | -0.255 (inactive) | -0.471 | 0.381 (inactive) | 0.194 (inactive) | 1.2
22 | COCCCNC(=O)[C@@]1(Sc2ccc(C)cc2)CC(=O)N(C2CCCCC2)[C@@H]1c1ccc(CO)cc1 | -0.204 (inactive) | 0.0209 | 0.309 (inactive) | 0.17 (inactive) | 0.0051 (inactive) | 0.326 (inactive) | 0.0394 | 0.175 (inactive) | -0.512 (inactive) | -1.3
23 | C[C@@H]1NC(=O)[C@@]23C(=O)N[C@@H](Cc4ccccc4)C2[C@H](C)[C@@]2(C)O[C@H]2C3/C=C/C/C=C\CNC(=O)[C@@H]2CCCN2C1=O (stereo not given in full) | -0.906 (inactive) | -0.147 | 0.518 (inactive) | -0.0429 (inactive) | -1.12 (inactive) | -0.161 (inactive) | 0.0613 | -0.0487 (inactive) | 0.581 (inactive) | -2.64
24 | CC(C)(C)N1CC=CC23O[C@@H]4C=CCOC(=O)[C@@H]4[C@H]2C(=O)N(CCCCCCO)[C@@H]3C1=O (stereo not given in full) | -0.348 (inactive) | -0.108 | 1.69 (inactive) | 0.127 (inactive) | 0.935 (inactive) | 0.381 (inactive) | -0.613 | 0.959 (inactive) | -0.503 (inactive) | 1.47
25 | C=CCC(OC(C)=O)[C@@H]1[C@@H](N(Cc2cc3ccccc3o2)C(=O)c2ccc(C)cc2)c2cc(OCCCO)ccc2N1C(=O)Cc1ccc(OC)cc1 (stereo not given in full) | 1.72 (inactive) | 0.25 | 1.19 (inactive) | 0.794 (inactive) | -0.528 (inactive) | 0.211 (inactive) | -0.0745 | 0.391 (inactive) | 0.652 (inactive) | 1.72
26 | Cc1cc(C)c(C(O)C2C=CC3C(=O)N(c4ccccc4)C(=O)C3N2Nc2ccc(C(C)C)cc2)c(C)c1 (stereo not given) | -1.53 (inactive) | 0.51 | 1.02 (inactive) | 1.14 (inactive) | 0.858 (inactive) | 1.05 (inactive) | -0.484 | -1.82 (inactive) | -3.87 (inactive) | -7.33
